In publication PMC5540273 (PLoS ONE, 2017):
Like-named read-outs stand apart in the source and are kept apart here.

What was measured:
MAP3K15 = conditions: concentration: 1 μM, replicates: in singlicate; n = 1
MAP3K1 = conditions: concentration: 1 μM, replicates: in singlicate; n = 1
MAP3K2 = conditions: concentration: 1 μM, replicates: in singlicate; n = 1
MAP3K3 = conditions: concentration: 1 μM, replicates: in singlicate; n = 1
MAP3K4 = conditions: concentration: 1 μM, replicates: in singlicate; n = 1
MAP4K2 = conditions: concentration: 1 μM, replicates: in singlicate; n = 1
MAP4K3 = conditions: concentration: 1 μM, replicates: in singlicate; n = 1
MAP4K4 = conditions: concentration: 1 μM, replicates: in singlicate; n = 1
MAP4K5 = conditions: concentration: 1 μM, replicates: in singlicate; n = 1
MAPKAPK2 = conditions: n = 1
MAPKAPK5 = conditions: concentration: 1 μM, replicates: in singlicate; n = 1
MARK1 = conditions: concentration: 1 μM, replicates: in singlicate; n = 1
MARK2 = conditions: n = 1
MARK3 = conditions: n = 1
MARK4 = conditions: n = 1
MAST1 = conditions: concentration: 1 μM, replicates: in singlicate; n = 1
MEK1 = tested on: T1, MEK1; conditions: concentration: 1 μM, replicates: in singlicate; n = 1
T1 construct: gene MAP2K1

MEK2 = tested on: T2, MEK2; conditions: concentration: 1 μM, replicates: in singlicate; n = 1
T2 construct: gene MAP2K2

MEK3 = tested on: T3, MEK3; conditions: concentration: 1 μM, replicates: in singlicate; n = 1
T3 construct: gene MAP2K3

MEK4 = tested on: T4, MEK4; conditions: concentration: 1 μM, replicates: in singlicate; n = 1
T4 construct: gene MAP2K4

[1] = concentration: 1 μM, replicates: in singlicate
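Also: KINOMEscan kinase panel screen.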

Structure (SMILES): Cn1cc(-c2ccc3c(c2)CCN3C(=O)Cc2cccc(Cl)c2)c2c(N)ncnc21 [GSK2606590]
- %Inh (MAP3K15): 17%
- %Inh (MAP3K1): 11%
- %Inh (MAP3K2): 84%
- %Inh (MAP3K3): 56%
- %Inh (MAP3K4): 52%
- %Inh (MAP4K2): 8%
- %Inh (MAP4K3): 71%
- %Inh (MAP4K4): 0%
- %Inh (MAP4K5): 79%
- %Inh (MAPKAPK2; [1]): 19%
- %Inh (MAPKAPK5): 0%
- %Inh (MARK1): 2%
- %Inh (MARK2; [1]): 2%
- %Inh (MARK3; [1]): 3%
- %Inh (MARK4; [1]): 11%
- %Inh (MAST1): 0%
- %Inh (MEK1): 19%
- %Inh (MEK2): 0%
- %Inh (MEK3): 0%
- %Inh (MEK4): 33%

Structure (SMILES): O=C(Nc1n[nH]c2nc(-c3ccc(O)cc3)ccc12)C1CC1 [SB-710363]
- %Inh (MAP3K15): 32%
- %Inh (MAP3K1): 10%
- %Inh (MAP3K2): 13%
- %Inh (MAP3K3): 30%
- %Inh (MAP3K4): 0%
- %Inh (MAP4K2): 41%
- %Inh (MAP4K3): 0%
- %Inh (MAP4K4): 53%
- %Inh (MAP4K5): 0%
- %Inh (MAPKAPK2; [1]): 0%
- %Inh (MAPKAPK5): 4%
- %Inh (MARK1): 0%
- %Inh (MARK2; [1]): 38%
- %Inh (MARK3; [1]): 0%
- %Inh (MARK4; [1]): 0%
- %Inh (MAST1): 36%
- %Inh (MEK1): 0%
- %Inh (MEK2): 8%
- %Inh (MEK3): 36%
- %Inh (MEK4): 10%

Structure (SMILES): Cc1ccc(F)c(C(=O)Nc2cccc(-c3nn4ccccc4c3-c3ccnc(Nc4cccc(F)c4)n3)c2)c1F [GSK361061]
- %Inh (MAP3K15): 24%
- %Inh (MAP3K1): 31%
- %Inh (MAP3K2): 16%
- %Inh (MAP3K3): 0%
- %Inh (MAP3K4): 44%
- %Inh (MAP4K2): 0%
- %Inh (MAP4K3): 18%
- %Inh (MAP4K4): 25%
- %Inh (MAP4K5): 80%
- %Inh (MAPKAPK2; [1]): 23%
- %Inh (MAPKAPK5): 0%
- %Inh (MARK1): 0%
- %Inh (MARK2; [1]): 14%
- %Inh (MARK3; [1]): 0%
- %Inh (MARK4; [1]): 14%
- %Inh (MAST1): 0%
- %Inh (MEK1): 3%
- %Inh (MEK2): 0%
- %Inh (MEK3): 0%
- %Inh (MEK4): 37%

Structure (SMILES): Cl.Cl.NCC(NCc1ccc(-c2ccnc3[nH]ccc23)s1)c1ccccc1 (centres unmarked) [GSK1321565]
- %Inh (MAP3K15): 0%
- %Inh (MAP3K1): 0%
- %Inh (MAP3K2): 63%
- %Inh (MAP3K3): 29%
- %Inh (MAP3K4): 0%
- %Inh (MAP4K2): 64%
- %Inh (MAP4K3): 2%
- %Inh (MAP4K4): 0%
- %Inh (MAP4K5): 0%
- %Inh (MAPKAPK2; [1]): 0%
- %Inh (MAPKAPK5): 0%
- %Inh (MARK1): 0%
- %Inh (MARK2; [1]): 0%
- %Inh (MARK3; [1]): 0%
- %Inh (MARK4; [1]): 0%
- %Inh (MAST1): 11%
- %Inh (MEK1): 0%
- %Inh (MEK2): 0%
- %Inh (MEK3): 49%
- %Inh (MEK4): 18%

Structure (SMILES): CCn1c(-c2nonc2N)nc2c(C#CC(C)(C)O)ncc(OCCCCN)c21.O=C(O)C(F)(F)F.O=C(O)C(F)(F)F [GSK507274]
- %Inh (MAP3K15): 3%
- %Inh (MAP3K1): 100%
- %Inh (MAP3K2): 90%
- %Inh (MAP3K3): 81%
- %Inh (MAP3K4): 53%
- %Inh (MAP4K2): 0%
- %Inh (MAP4K3): 0%
- %Inh (MAP4K4): 7%
- %Inh (MAP4K5): 35%
- %Inh (MAPKAPK2; 1 µM): 28%
- %Inh (MAPKAPK5): 0%
- %Inh (MARK1): 0%
- %Inh (MARK2; 1 µM): 68%
- %Inh (MARK3; 1 µM): 71%
- %Inh (MARK4; 1 µM): 0%
- %Inh (MAST1): 56%
- %Inh (MEK1): 0%
- %Inh (MEK2): 34%
- %Inh (MEK3): 0%
- %Inh (MEK4): 1%

Structure (SMILES): COc1ccc(-c2coc3ccc(-c4nnc(SCc5ccc(OC)c(C(F)(F)F)c5)o4)cc23)cc1
- %Inh (MAP3K15): 0%
- %Inh (MAP3K1): 0%
- %Inh (MAP3K2): 10%
- %Inh (MAP3K3): 0%
- %Inh (MAP3K4): 0%
- %Inh (MAP4K2): 0%
- %Inh (MAP4K3): 0%
- %Inh (MAP4K4): 6%
- %Inh (MAP4K5): 0%
- %Inh (MAPKAPK2; [1]): 0%
- %Inh (MAPKAPK5): 23%
- %Inh (MARK1): 5%
- %Inh (MARK2; [1]): 2%
- %Inh (MARK3; [1]): 0%
- %Inh (MARK4; [1]): 4%
- %Inh (MAST1): 13%
- %Inh (MEK1): 13%
- %Inh (MEK2): 22%
- %Inh (MEK3): 10%
- %Inh (MEK4): 30%

Structure (SMILES): COc1cc2c(cc1OCCN1CCNCC1)ncc1c3ccc(C#N)cc3[nH]c21
- %Inh (MAP3K15): 90.1%
- %Inh (MAP3K1): 33%
- %Inh (MAP3K2): 4%
- %Inh (MAP3K3): 14%
- %Inh (MAP3K4): 7%
- %Inh (MAP4K2): 51%
- %Inh (MAP4K3): 8%
- %Inh (MAP4K4): 32%
- %Inh (MAP4K5): 5%
- %Inh (MAPKAPK2; [1]): 0%
- %Inh (MAPKAPK5): 0%
- %Inh (MARK1): 0%
- %Inh (MARK2; [1]): 8%
- %Inh (MARK3; [1]): 0%
- %Inh (MARK4; [1]): 0%
- %Inh (MAST1): 83%
- %Inh (MEK1): 34%
- %Inh (MEK2): 57%
- %Inh (MEK3): 34%
- %Inh (MEK4): 18%

Structure (SMILES): COc1cc(Nc2ncc3c(C)nc(-c4cc5ccccc5[nH]4)n3n2)cc(OC)c1OC [GW869516]
- %Inh (MAP3K15): 0%
- %Inh (MAP3K1): 0%
- %Inh (MAP3K2): 0%
- %Inh (MAP3K3): 14%
- %Inh (MAP3K4): 52%
- %Inh (MAP4K2): 0%
- %Inh (MAP4K3): 0%
- %Inh (MAP4K4): 19%
- %Inh (MAP4K5): 11%
- %Inh (MAPKAPK2; [1]): 0%
- %Inh (MAPKAPK5): 0%
- %Inh (MARK1): 16%
- %Inh (MARK2; [1]): 11%
- %Inh (MARK3; [1]): 3%
- %Inh (MARK4; [1]): 22%
- %Inh (MAST1): 13%
- %Inh (MEK1): 0%
- %Inh (MEK2): 0%
- %Inh (MEK3): 0%
- %Inh (MEK4): 0%

Structure (SMILES): Nc1ncnc2c1nc(-c1ccccc1)n2-c1ccccc1 [SKF-97293]
- %Inh (MAP3K15): 22%
- %Inh (MAP3K1): 34%
- %Inh (MAP3K2): 28%
- %Inh (MAP3K3): 14%
- %Inh (MAP3K4): 35%
- %Inh (MAP4K2): 18%
- %Inh (MAP4K3): 3%
- %Inh (MAP4K4): 0%
- %Inh (MAP4K5): 2%
- %Inh (MAPKAPK2; [1]): 0%
- %Inh (MAPKAPK5): 0%
- %Inh (MARK1): 27%
- %Inh (MARK2; [1]): 0%
- %Inh (MARK3; [1]): 39%
- %Inh (MARK4; [1]): 33%
- %Inh (MAST1): 47%
- %Inh (MEK1): 15%
- %Inh (MEK2): 14%
- %Inh (MEK3): 50%
- %Inh (MEK4): 35%

Structure (SMILES): Nc1ncc(-c2ccc3nccc(-c4ccncc4)c3c2)cc1S(=O)(=O)N1CCOCC1 [GSK1627798]
- %Inh (MAP3K15): 0%
- %Inh (MAP3K1): 7%
- %Inh (MAP3K2): 19%
- %Inh (MAP3K3): 0%
- %Inh (MAP3K4): 9%
- %Inh (MAP4K2): 0%
- %Inh (MAP4K3): 0%
- %Inh (MAP4K4): 0%
- %Inh (MAP4K5): 3%
- %Inh (MAPKAPK2; [1]): 14%
- %Inh (MAPKAPK5): 0%
- %Inh (MARK1): 0%
- %Inh (MARK2; [1]): 0%
- %Inh (MARK3; [1]): 0%
- %Inh (MARK4; [1]): 0%
- %Inh (MAST1): 0%
- %Inh (MEK1): 0%
- %Inh (MEK2): 0%
- %Inh (MEK3): 24%
- %Inh (MEK4): 52%
